Source: PubChem BioAssay (NCATS)
Inconclusive results are not listed. Active and inactive are the calls of the source. The call rests on the fitted dose curve; in most records, active means well fitted cell-killing curve with a large enough effect; inconclusive means small, poorly fitted or top-dose-only effect, or effect the other way; inactive means flat fitted curve, though single readings scatter.

Tests used:
Assay in all cases: Primary qHTS to identify gynecologic anti-cancer compounds using libraries of approved drugs and bioactive compounds (AID 1345084); further: nearly all actives have a fitted effect of over 55% in size
C33A = details: Gynecologic cancer cell panel viability, ATPlite luminescence, 48 h; series mostly up to 57.5 µM
How it was run: (§1)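 Cell viability after 48 h drug treatment, ATPlite luminescence readout; five doses.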

CAOV3 = details: Gynecologic cancer cell panel viability, ATPlite luminescence, 48 h; series mostly up to 57.5 µM
How it was run: as §1

CASKI = details: Gynecologic cancer cell panel viability, ATPlite luminescence, 48 h; series mostly up to 57.5 µM
How it was run: as §1

Es-2 = details: Gynecologic cancer cell panel viability, ATPlite luminescence, 48 h; series mostly up to 57.5 µM
How it was run: as §1

HeLa = details: Gynecologic cancer cell panel viability, ATPlite luminescence, 48 h; series mostly up to 57.5 µM
How it was run: as §1

Hek293T = details: Gynecologic cancer cell panel viability, ATPlite luminescence, 48 h, control line for the selectivity index; series mostly up to 57.5 µM
How it was run: as §1
On the % scale 0 is the no-effect control and ±100 the full control effect.

CC(=O)OC1CC2(C)C3=CCC4(C)C5C(O)C(O)C(C(C)C)C5(C)CCC4(C)C3CCC2C(C)(C)C1OC1OC(CO)C(O)C(O)C1O (stereo unspecified)
inactive: Potency (C33A) | Potency (CAOV3) | Potency (CASKI) | Potency (Es-2) | Potency (HeLa) | Potency (Hek293T)

O=C(O)CC(=O)OC[C@H]1O[C@@H](Oc2ccc3c(c2)OC[C@H]2c4cc5c(cc4O[C@@H]32)OCO5)[C@H](O)[C@@H](O)[C@@H]1O
inactive: Potency (C33A) | Potency (CAOV3) | Potency (CASKI) | Potency (Es-2) | Potency (HeLa) | Potency (Hek293T)

CC(C)CNCc1ccc(-c2ccccc2S(=O)(=O)N2CCCC2)cc1
inactive: Potency (C33A) | Potency (CAOV3) | Potency (CASKI) | Potency (Es-2) | Potency (HeLa) | Potency (Hek293T)

CC/C=C\CCO[C@@H]1O[C@H](CO[C@@H]2OC[C@H](O)[C@H](O)[C@H]2O)[C@@H](O)[C@H](O)[C@H]1O
inactive: Potency (C33A) | Potency (CAOV3) | Potency (CASKI) | Potency (Es-2) | Potency (HeLa) | Potency (Hek293T)

CCC[C@@H]1O[C@@H]2C[C@H]3[C@@H]4CCC5=CC(=O)C=C[C@]5(C)[C@H]4[C@@H](O)C[C@]3(C)[C@]2(C(=O)CO)O1
inactive: Potency (C33A) | Potency (CAOV3) | Potency (CASKI) | Potency (Es-2) | Potency (HeLa) | Potency (Hek293T)

Cc1cc(O)cc(O[C@@H]2O[C@H](CO)[C@@H](O)[C@H](O)[C@H]2O)c1
inactive: Potency (C33A) | Potency (CAOV3) | Potency (CASKI) | Potency (Es-2) | Potency (HeLa) | Potency (Hek293T)

C/C=C(\C)C(=O)OCC1OC(OC2OC(COC(=O)/C(C)=C/C)C(OC3OC(CO)C(OC(=O)/C(C)=C/C)C(OC(=O)/C(C)=C/C)C3O)C(O)C2O)C(O)C(O)C1OC1OC(CO)C(OC(=O)/C(C)=C/C)C(OC(=O)/C(C)=C/C)C1O (stereo unspecified)
inactive: activity change, negative = cytotoxicity (C33A) -2.64% [at 11.6 µM] | activity change, negative = cytotoxicity (CAOV3) -7.6% [at 11.6 µM] | activity change, negative = cytotoxicity (CASKI) 2.92% [at 11.6 µM] | activity change, negative = cytotoxicity (Es-2) 9.5% [at 11.6 µM] | activity change, negative = cytotoxicity (HeLa) 29.5% [at 11.6 µM] | activity change, negative = cytotoxicity (Hek293T) -1.84% [at 11.6 µM]

C=C(CO)C12OC1C1(C)C(=CC2=O)C(O)C(O)CC1C (stereo unspecified)
inactive: Potency (C33A) | Potency (CAOV3) | Potency (CASKI) | Potency (Es-2) | Potency (HeLa) | Potency (Hek293T)

COc1ccc(C(O)C(C)OC2OC(CO)C(O)C(O)C2O)cc1 (stereo unspecified)
inactive: Potency (C33A) | Potency (CAOV3) | Potency (CASKI) | Potency (Es-2) | Potency (HeLa) | Potency (Hek293T)

CS(=O)(=O)c1ccc([C@H](CC2CCCC2)C(=O)Nc2nccs2)cc1
inactive: Potency (C33A) | Potency (CAOV3) | Potency (CASKI) | Potency (Es-2) | Potency (HeLa) | Potency (Hek293T)

CC(C)(F)C[C@@H](N[C@@H](c1ccc(-c2ccc(S(C)(=O)=O)cc2)cc1)C(F)(F)F)C(=O)NC1(C#N)CC1
inactive: Potency (C33A) | Potency (CAOV3) | Potency (CASKI) | Potency (Es-2) | Potency (HeLa) | Potency (Hek293T)

CC(=O)O[C@]1(C(C)=O)CC[C@H]2[C@@H]3C[C@H](C)C4=CC(=O)C=C[C@]4(C)[C@@]3(F)[C@@H](O)C[C@@]21C
inactive: Potency (C33A) | Potency (CAOV3) | Potency (CASKI) | Potency (Es-2) | Potency (HeLa) | Potency (Hek293T)

C=CC1C(OC2OC(CO)C(O)C(O)C2O)OC=C(C(=O)OC)C1CC1CC(=O)CC(CCc2ccc(O)cc2)O1 (stereo unspecified)
inactive: Potency (C33A) | Potency (CAOV3) | Potency (CASKI) | Potency (Es-2) | Potency (HeLa) | Potency (Hek293T)

O=S(=O)(c1ccc(S(=O)(=O)n2cnc3ccccc32)cc1)N1CCCCCC1
inactive: Potency (C33A) | Potency (CAOV3) | Potency (CASKI) | Potency (Es-2) | Potency (HeLa) | Potency (Hek293T)

C/C(=C\CCC1(C)C2CCC(C2)C1(C)O)C(=O)O (stereo unspecified)
inactive: Potency (C33A) | Potency (CAOV3) | Potency (CASKI) | Potency (Es-2) | Potency (HeLa) | Potency (Hek293T)

CC1=CC(=O)CC(C)(C)C1CCC(C)O[C@@H]1O[C@H](CO[C@@H]2OC[C@@H](O)[C@H](O)[C@H]2O)[C@@H](O)[C@H](O)[C@H]1O (stereo partly specified)
inactive: Potency (C33A) | Potency (CAOV3) | Potency (CASKI) | Potency (Es-2) | Potency (HeLa) | Potency (Hek293T)

C/C1=C\[C@H]2OC(=O)[C@@H](C)[C@@H]2CC/C(C(=O)O)=C/CC1
inactive: Potency (C33A) | Potency (CAOV3) | Potency (CASKI) | Potency (Es-2) | Potency (HeLa) | Potency (Hek293T)

CC(C)CCC1(O)C(=O)C(C)(C)C(O[C@@H]2O[C@H](CO)[C@@H](O)[C@H](O)[C@H]2O)C(C)(C)C1O (stereo partly specified)
inactive: Potency (C33A) | Potency (CAOV3) | Potency (CASKI) | Potency (Es-2) | Potency (HeLa) | Potency (Hek293T)

COc1ccc([C@@H]2OC[C@H]3[C@@H]2CO[C@@H]3c2ccc(OC3OC(CO)C(O)C(O)C3O)c(OC)c2)cc1OC (stereo partly specified)
inactive: Potency (C33A) | Potency (CAOV3) | Potency (CASKI) | Potency (Es-2) | Potency (HeLa) | Potency (Hek293T)

CC(C)=CCC/C(C)=C/CO[C@@H]1O[C@H](CO)[C@@H](OC(=O)/C=C/c2ccc(O)cc2)[C@H](O[C@@H]2O[C@@H](C)[C@H](O)[C@@H](O)[C@H]2O)[C@H]1O
inactive: Potency (C33A) | Potency (CAOV3) | Potency (CASKI) | Potency (Es-2) | Potency (HeLa) | Potency (Hek293T)

Cn1ncnc1COc1nn2c(-c3cc(F)ccc3F)nnc2cc1C(C)(C)C
inactive: Potency (C33A) | Potency (CAOV3) | Potency (CASKI) | Potency (Es-2) | Potency (HeLa) | Potency (Hek293T)

COc1ccc(CNC(=O)c2sc3nc(C)cc(C)c3c2N)cc1
inactive: Potency (C33A) | Potency (CAOV3) | Potency (CASKI) | Potency (Es-2) | Potency (HeLa) | Potency (Hek293T)

CCc1cccc(CC)c1NC(=O)c1nn(C)c2c1CCc1cnc(Nc3ccc(C(=O)NC4CCN(C)CC4)cc3OC(F)(F)F)nc1-2
inactive: Potency (C33A) | Potency (CAOV3) | Potency (CASKI) | Potency (Es-2) | Potency (HeLa) | Potency (Hek293T)

CC[C@H](NC(=O)[C@H](CS(=O)(=O)CC1CC1)N[C@@H](c1ccc(F)cc1)C(F)(F)F)C(=O)C(=O)NC1CC1
inactive: Potency (C33A) | Potency (CAOV3) | Potency (CASKI) | Potency (Es-2) | Potency (HeLa) | Potency (Hek293T)

CCNC(=O)C1OC(n2cnc3c(N)nc(NCCc4ccc(CCC(=O)O)cc4)nc32)C(O)C1O (stereo unspecified)
inactive: Potency (C33A) | Potency (CAOV3) | Potency (CASKI) | Potency (Es-2) | Potency (HeLa) | Potency (Hek293T)

COc1ccc(C2=N[C@@H](c3ccc(Cl)cc3)[C@@H](c3ccc(Cl)cc3)N2C(=O)N2CCNC(=O)C2)c(OC(C)C)c1
inactive: Potency (C33A) | Potency (CAOV3) | Potency (CASKI) | Potency (Es-2) | Potency (HeLa) | Potency (Hek293T)

CC1(C)CCCC2(C)C(CO)C(CO)=CCC12 (stereo unspecified)
inactive: Potency (C33A) | Potency (CAOV3) | Potency (CASKI) | Potency (Es-2) | Potency (HeLa) | Potency (Hek293T)

C[C@@H]1CCN(C(=O)N2CCCC2)C[C@@H]1N(C)c1ncnc2[nH]ccc12
inactive: Potency (C33A) | Potency (CAOV3) | Potency (CASKI) | Potency (Es-2) | Potency (HeLa) | Potency (Hek293T)

C/C(=C\CCC(C)CCO)C(=O)O[C@@H]1[C@@H](O)[C@H](OC2OC=C(C(=O)O)C3CCC(C)(O)C23)O[C@H](CO)[C@H]1O (stereo partly specified)
inactive: Potency (C33A) | Potency (CAOV3) | Potency (CASKI) | Potency (Es-2) | Potency (HeLa) | Potency (Hek293T)

Cc1ccc(S(=O)(=O)Nc2ccccc2N2CCCCC2)s1
inactive: Potency (C33A) | Potency (CAOV3) | Potency (CASKI) | Potency (Es-2) | Potency (HeLa) | Potency (Hek293T)

Nc1nc2c(ncn2[C@@H]2O[C@@H]3COP(=O)(O)O[C@H]3[C@H]2O)c(=O)[nH]1
inactive: Potency (C33A) | Potency (CAOV3) | Potency (CASKI) | Potency (Es-2) | Potency (HeLa) | Potency (Hek293T)

C=C[C@H]1C(O[C@@H]2O[C@H](CO)[C@@H](O)[C@H](O)[C@H]2O)OC=C2C(=O)N3CCc4c([nH]c5ccccc45)C3CC21 (stereo partly specified)
inactive: Potency (C33A) | Potency (CAOV3) | Potency (CASKI) | Potency (Es-2) | Potency (HeLa) | Potency (Hek293T)

Cc1c(C(=O)Nc2ccc(N3CC(C)OC(C)C3)nc2)cccc1-c1ccc(OC(F)(F)F)cc1 (stereo unspecified)
inactive: Potency (C33A) | Potency (CAOV3) | Potency (CASKI) | Potency (Es-2) | Potency (HeLa) | Potency (Hek293T)

NC(=O)c1csc(C2OC(CO)C(O)C2O)n1 (stereo unspecified)
inactive: Potency (C33A) | Potency (CAOV3) | Potency (CASKI) | Potency (Es-2) | Potency (HeLa) | Potency (Hek293T)

CC(=O)C12OC(C)(C)OC1CC1C3CCC4=CC(=O)C=CC4(C)C3(F)C(O)CC12C (stereo unspecified)
inactive: Potency (C33A) | Potency (CAOV3) | Potency (CASKI) | Potency (Es-2) | Potency (HeLa) | Potency (Hek293T)

CC(=O)OC1CC2C3(C)CCC(OC(=O)CC(=O)O)C(C)(C)C3CCC2(C)C2(C)CCC(C3(C)CCC(=O)O3)C12 (stereo unspecified)
inactive: Potency (C33A) | Potency (CAOV3) | Potency (CASKI) | Potency (Es-2) | Potency (HeLa) | Potency (Hek293T)

CC(=O)CCC1=C(C)C(O[C@@H]2O[C@H](CO)[C@@H](O)[C@H](O)[C@H]2O)C(O)CC1(C)C (stereo partly specified)
inactive: Potency (C33A) | Potency (CAOV3) | Potency (CASKI) | Potency (Es-2) | Potency (HeLa) | Potency (Hek293T)

CC1=CC(=O)CC(C)(C)[C@H]1/C=C/C(CO)O[C@@H]1O[C@H](CO)[C@@H](O)[C@H](O)[C@H]1O (stereo partly specified)
inactive: Potency (C33A) | Potency (CAOV3) | Potency (CASKI) | Potency (Es-2) | Potency (HeLa) | Potency (Hek293T)

C[C@@H]1CCC2C(C)(C)[C@H](O)CC[C@]2(C)[C@@]12Cc1c(O)cc3c(c1O2)CN([C@@H](CCC(=O)O)C(=O)O)C3=O (stereo partly specified)
inactive: Potency (C33A) | Potency (CAOV3) | Potency (CASKI) | Potency (Es-2) | Potency (HeLa) | Potency (Hek293T)

C[C@H]1O[C@@H](O[C@H]2CC[C@@]3(C)C(CC[C@]4(C)C3CC=C3C5CC(C)(C)CC[C@]5(C(=O)O)CC[C@]34C(=O)O)C2(C)C)[C@H](O)[C@@H](O)[C@@H]1O (stereo partly specified)
inactive: Potency (C33A) | Potency (CAOV3) | Potency (CASKI) | Potency (Es-2) | Potency (HeLa) | Potency (Hek293T)

CC1=CC(=O)[C@H]2C(C)(C)CCC[C@]2(C)[C@@]1(O)CO
inactive: Potency (C33A) | Potency (CAOV3) | Potency (CASKI) | Potency (Es-2) | Potency (HeLa) | Potency (Hek293T)
